From PubChem BioAssay AID493240 (Broad Institute, 2011) come the findings set out here.

Screen size: about 1,300 compounds; about 270 (21%) were called active. How the calls were made is not given here. The list is a sample of the results. Results with a measured potency or affinity are listed apart.

A short description of the test: cytotoxicity in parental SK-MEL-5 melanoma cells – cell-based, CellTiter-Glo, cherry-picked, set 3, orthogonal assay for MITF inhibitor project, dose response (AID 493240). The settings on record: SK-MEL-5 viability, ATP luminescence (CellTiter-Glo), 24 h; series mostly up to 35 µM. For orientation: Cellular ATP, detected with luciferase, serves as a proxy for viable cell number.
As for `O=C(/C=C/c1ccc2c(c1)OCCO2)c1ccccc1`, the outcome was inactive.
Regarding `COc1cccc(/C=C/C(=O)c2ccc3c(c2)OCCO3)c1OC`, the result was inactive.
Turning to `O=C(Nc1nc2ccsc2c(=O)s1)C1CCC1`, the outcome was inactive.
Take `O=C(Nc1ccccc1Cl)c1cc(=O)c2ccccc2o1`: the result was inactive.
The result for `Cc1ccc(-c2noc(CN3CCCCC3)n2)cc1` reads “inactive”; that for `Cc1cc(C)c2c(N)c(C(=O)N/N=C/c3cccnc3)sc2n1`, “inactive”; that for `Cc1nc2ccc(NC(=O)c3ccco3)cc2nc1C`, “inactive”.
For the molecule `COc1cccc(/C=N/NC(=O)c2cccs2)c1`, the outcome was inactive.
The result for `CC1Cc2cc(-c3csc(N)n3)ccc2O1` (stereo not given) reads “inactive”.
Regarding `CCCCOc1ccc(-c2ncc([N+](=O)[O-])cn2)cc1`, the outcome was inactive.
`COC(=O)CSC1=C(C#N)C(=O)NC(c2ccccc2)S1` (stereo not given): the outcome was inactive.
Consider `COc1nc(NC2CCCCC2)nc(NC(C)(C)C)n1`, for which the result was inactive.
Turning to `Cc1ccc2nc(Cc3ccc(N)cc3)oc2c1`, the outcome was inactive.
As for `Cc1nc(NC(=O)/C=C/c2ccccc2)n[nH]1`, the result was inactive.
To `CCCc1ccc(-c2ccc(/C=C/C(=O)O)cc2)nc1` belongs “inactive”.
The result for `[2H]C(CCOS(N)(=O)=O)c1ccc(C(C)(C)C)cc1` (stereo not given) reads “inactive”; that for `CC(=O)N(C1CC(C)C(C#N)(C#N)C1(C#N)C#N)N(C)C` (stereo not given), “inactive”.
The result for `Cc1cccnc1NC(=O)NC(=O)c1ccc(C(C)(C)C)s1` reads “inactive”; that for `O=C(CC(=O)c1ccccc1)Nc1ccccn1`, “inactive”.
Turning to `COc1ccc(NC(=O)c2cc3ccccc3oc2=O)c(OC)c1`, the result was inactive.
With `NNC(=O)Cn1c(SCc2ccccc2)nc2ccccc21`, the result was inactive.
The result for `CCCCOc1ccc(-c2nnn(C(C)(C)C(=O)OC)n2)cc1` reads “inactive”.
Regarding `CCSc1nnc(NC(=O)C2CCCCC2)s1`, the result was inactive.
In the case of `COCc1cc(C)nc2sc(C(=O)Nc3ccc(OC)cc3)c(N)c12`, the outcome was inactive.
Take `CCN(CC)c1ccc(/C=N/NC(=O)c2cccc(S(=O)(=O)N3CCOCC3)c2)c(O)c1`: the result was inactive.
Take `O=C(N/N=C\c1ccc([N+](=O)[O-])o1)C1COc2ccccc2O1` (stereo not given): the result was inactive.
Turning to `Clc1ccc(-c2noc(CN3CCOCC3)n2)cc1`, the result was inactive.
To `COc1ccc(-c2cc(-c3ccccc3)c(C#N)c(S(C)=O)n2)cc1` (stereo not given) belongs “inactive”.
On to `COc1ccc(-c2nc3n(c2C)Cc2ccccc2-3)cc1`, for which the outcome was inactive.
With `CC(C)(C)c1ccc(C(=O)Nc2sc3c(c2C(=O)O)CCC3)cc1`, the result was inactive.
On to `Cc1ccc(-n2ncc3c(SCC(N)=O)ncnc32)cc1C`, for which the outcome was inactive.
To `CC(/C=C1\SC(=O)N(CCCC(=O)O)C1=O)=C\c1ccccc1` belongs “inactive”.
To `Cc1cc(C)n(CCC(=O)N/N=C/c2c(O)ccc3ccccc23)n1` belongs “inactive”.
To `COc1ccc2nc(N3CCN(C(=O)c4ccc([N+](=O)[O-])o4)CC3)sc2c1` belongs “inactive”; to `Cc1cccc(NC(=O)CNC(=O)Cn2ncc(Cl)c(Cl)c2=O)c1C`, “inactive”.
On to `C/C(=N\Nc1nccnc1Cl)c1ccc(O)c(C)c1`, for which the outcome was inactive.
To `CCOC(=O)c1c(C)[nH]c(C)c1C(=O)COC(=O)c1ccc([N+](=O)[O-])s1` belongs “inactive”.
On to `O=C(c1ccc([N+](=O)[O-])s1)N1CCCc2ccccc21`, for which the outcome was inactive.
As for `CCOC(=O)C(=Cc1ccc(-n2ccnc2)cc1)C(=O)OCC`, the result was inactive.
Take `NC(=O)C1CCN(C2=C(NS(=O)(=O)c3ccc(Br)cc3)C(=O)c3ccccc3C2=O)CC1`: the result was inactive.
To `Cc1ccc(C(CNS(=O)(=O)c2ccc(Br)cc2)N2CCN(C)CC2)cc1` (stereo not given) belongs “inactive”; to `Cc1cc(N2CCOCC2)ccc1/C=C\[N+](=O)[O-]`, “inactive”; to `COc1cc2c(c(OC)c1OC)-c1ccc(N(C)CC(OC)OC)c(=O)cc1[C@@H](NC(C)=O)CC2`, “inactive”.
The result for `Nc1ccc2c(c1)OC1(CCCC1)O2` reads “inactive”; that for `COc1cc(OC)cc(C(=O)N[C@H](C(=O)Nc2nc3ccccc3[nH]2)C(C)C)c1`, “inactive”; that for `Oc1c(CN2CCCC2)cc(COCc2ccccc2)c2cccnc12`, “inactive”.
To `CN(C)C1CCN(Cc2cc(COCc3ccccc3)c3cccnc3c2O)C1` (stereo not given) belongs “inactive”; to `COc1cccc(NC(=O)c2cc3c(=O)n4ccccc4nc3n(CC(C)C)c2=N)c1`, “inactive”.
Consider `Cc1ccc(NC(=O)c2cc3cccc([N+](=O)[O-])c3[nH]2)cc1`, for which the result was inactive.
The result for `CCN=c1scc(-c2ccco2)n1/N=C/c1ccc(O)cc1` reads “inactive”; that for `CC(C)CC(=O)/C=C/n1c(=S)oc2ccccc21`, “inactive”.
`CCC(=O)Nc1cc2nn(-c3ccc(C)cc3)nc2cc1C`: the outcome was inactive.
As for `Cc1cc(N2CCOCC2)n2ncc(-c3ccccc3Cl)c2n1`, the result was inactive.
The result for `O=C(CCl)N(Cc1cc(=O)[nH]c2ccccc12)c1ccccc1` reads “inactive”.
`CCNc1nc(N)c(C(=O)c2ccc(Cl)s2)s1`: the result was inactive.
Turning to `CN(C)c1ccc(CNc2ccccn2)cc1`, the result was inactive.
For `CN(C)c1ccc(NC(=S)c2ccccn2)cc1`, the result was inactive.
In the case of `O=C1c2ccccc2C(=O)c2c1ncn2-c1ccccc1`, the outcome was inactive.
The result for `Cc1c(/C=C/C(=O)c2ccc(Cl)s2)cnn1C` reads “inactive”.
The result for `CC1CN(N=Cc2ccc([N+](=O)[O-])o2)C(=N)O1` (stereo not given) reads “inactive”; that for `C#Cc1cccc(NC(=O)CSc2nnc(-c3ccc(C(F)(F)F)cn3)o2)c1`, “inactive”; that for `Cc1nc(NCCOc2ccccc2)sc1C(=O)Nc1ccccc1`, “inactive”.
To `COc1ccc(NC(=O)c2cc(-c3ccccc3Cl)on2)cc1` belongs “inactive”; to `CCOC(=O)c1sc(-c2ccccc2)cc1N`, “inactive”; to `CCOC(=O)c1cnc2c(ccc3ccccc32)c1N`, “inactive”.
For `Cc1cc(/C(N)=N/OC(=O)Nc2ccc(Cl)cc2)no1`, the outcome was inactive.
To `COc1ccc(NCc2nc3ccccc3n2C)cc1` belongs “inactive”; to `CC(=O)c1cccc(Nc2nc(-c3cccnc3)cs2)c1`, “inactive”.
With `CC(C)N1C/C(=C/c2cccnc2)C(=O)/C(=C/c2cccnc2)C1`, the outcome was inactive.
The result for `CN1C/C(=C/c2cccnc2)C(=O)/C(=C/c2cccnc2)C1` reads “inactive”.
In the case of `C=CCn1c(C)cc(C(=O)Cn2ncc(Cl)c(Cl)c2=O)c1C`, the outcome was inactive.
Turning to `O=C(NC1=NCCS1)C1COc2ccccc2O1` (stereo not given), the outcome was inactive.
As to `COc1cc2ccccc2cc1C(=O)Nc1ccc(N2CCN(C)CC2)cc1`, the result was inactive.
`Cc1c(C(=O)N(CCO)Cc2ccccc2)oc2c(F)cccc12`: the outcome was inactive.
The result for `CCC1CCCCN1CCCNC(=O)c1cn(CC)c2ccc(S(=O)(=O)N(C)C3CCCCC3)cc2c1=O` (stereo not given) reads “inactive”; that for `COc1c(C)cccc1C(=O)Nc1ccc(N2CCN(S(C)(=O)=O)CC2)cc1`, “inactive”; that for `Cc1ccc(-c2nc(-c3ccncc3)no2)cc1C`, “inactive”.
To `CCOc1ccc(NC(=O)c2ccc3snnc3c2)cc1` belongs “inactive”; to `Nc1ccccc1SC1CC(=O)N(c2ccc3c(c2)OCCO3)C1=O` (stereo not given), “inactive”.
The result for `O=C(Nc1ccc([N+](=O)[O-])cc1)c1ccccc1` reads “inactive”; that for `O=C(O)c1ccc(C(=O)Nc2ccc(F)cc2)cc1`, “inactive”.
For the molecule `COc1ccc2c(C)nc(Nc3nc(-c4ccccc4)cc(=O)[nH]3)nc2c1`, the outcome was inactive.
The result for `O=C(Cn1cc(/C=C\[N+](=O)[O-])c2ccccc21)Nc1ccccc1` reads “inactive”; that for `Oc1cc(NCc2cccnc2)ccc1-c1nc2ccccc2o1`, “inactive”; that for `NCCN1C(=O)S/C(=C\c2ccc3c(c2)OCO3)C1=O`, “inactive”.
To `O=C(COC(=O)C1=COCCO1)Nc1c(F)cccc1F` belongs “inactive”; to `N=c1n(CC(=O)c2ccc([N+](=O)[O-])cc2)c2ccccc2n1Cc1ccccc1Cl`, “inactive”.
With `N=c1n(CC(=O)c2ccc([N+](=O)[O-])cc2)c2ccccc2n1Cc1ccccc1`, the outcome was inactive.
As to `Cc1ccccc1Cn1c(=N)n(CC(=O)c2ccc([N+](=O)[O-])cc2)c2ccccc21`, the outcome was inactive.
`O=C(C[n+]1cccc2ccccc21)c1ccc([N+](=O)[O-])cc1`: the outcome was inactive.
To `CC(NC(=O)C12CC3CC(CC(C3)C1)C2)C(=O)NN=Cc1ccc([N+](=O)[O-])o1` (stereo not given) belongs “inactive”; to `Cc1ccc(-n2nnnc2Sc2nc([N+](=O)[O-])nn2C)c(C)c1`, “inactive”.
`O=C(O)c1cccc(COc2ccccc2Cl)c1`: the outcome was inactive.
To `COc1ccc(O)c(/C=N/NC(=O)c2ccc(CSc3nc(C)cc(C)n3)cc2)c1` belongs “inactive”; to `O=C(COc1ccc2c(c1)CCC2)N1CCc2ccccc21`, “inactive”.
For `O=S(=O)(c1ccc(F)cc1)c1snnc1-c1ccccc1`, the result was inactive.
As for `CCOc1ccc2nc(C)cc(Nc3cccc([N+](=O)[O-])c3)c2c1`, the result was inactive.
Consider `COC(=O)c1ccc(Nc2cc(C)nc3ccc(C)cc23)cc1`, for which the outcome was inactive.
The result for `COc1ccc(NC(=O)CCC(=O)N/N=C/c2ccc([N+](=O)[O-])s2)cc1` reads “inactive”.
To `COc1ccc(NC(C)C(=O)N/N=C/c2ccc([N+](=O)[O-])s2)cc1` (stereo not given) belongs “inactive”; to `O=[N+]([O-])c1c(NCCCO)cc(Sc2ccc(Cl)cc2)c2nonc12`, “inactive”.
The result for `O=C(NCc1ccccc1)C(=O)Nc1cccc(C(=O)O)c1` reads “inactive”; that for `CC(=O)NC1=C(N(C)C2CCS(=O)(=O)C2)C(=O)c2ccccc2C1=O` (stereo not given), “inactive”.
With `O=C(c1cc2ccccc2oc1=O)N(Cc1ccccc1)C1CCS(=O)(=O)C1` (stereo not given), the result was inactive.
To `O=C(NC1CCCCC1)C(c1cccnc1)N(C(=O)CCl)c1ccc(F)cc1` (stereo not given) belongs “inactive”.
As to `O=C(NC1CCCCC1)C(c1cccnc1)N(C(=O)CCl)c1cccc(Cl)c1` (stereo not given), the outcome was inactive.
Regarding `CCC(=O)NC(c1ccccc1OC)c1ccc2cccnc2c1O` (stereo not given), the result was inactive.
The result for `Cc1ccc(C(=O)c2no[n+]([O-])c2C(=O)c2ccc(C)cc2)cc1` reads “inactive”.
With `Cc1ccc(NC(=O)C2CCN(S(=O)(=O)c3c(C)noc3/C=C/c3ccco3)CC2)nc1`, the result was inactive.
The result for `Cc1[nH]nc(Nc2ccc(Br)cc2)c1[N+](=O)[O-]` reads “inactive”; that for `CC(C)(C)c1ccc(-c2noc(CCC(=O)NCC3CCCO3)n2)cc1` (stereo not given), “inactive”.
`Oc1ccccc1/C=N/Nc1cccc2cccnc12`: the result was inactive.
The result for `O=C(CCCCC(=O)NN=Cc1ccccc1O)NN=Cc1ccccc1O` reads “inactive”; that for `Cn1cccc1-c1cc(C(=O)N/N=C/c2cc(Br)ccc2O)[nH]n1`, “inactive”.
For `O=C(N/N=C/c1cc(Br)ccc1O)c1ccncc1`, the outcome was inactive.
